GPR151 ag: activates the human receptor GPR151; activation, % at 11.2 µM; PathHunter beta-arrestin GPR151 cells, luminescence; AID 1508602; 650,000 tested, 1% active; in the data active means activation above about 4.9%;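 further: 0% = median of compound wells and 100% = cells with positive control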
Target sequence (Q8TDV0 whole entry, looked up): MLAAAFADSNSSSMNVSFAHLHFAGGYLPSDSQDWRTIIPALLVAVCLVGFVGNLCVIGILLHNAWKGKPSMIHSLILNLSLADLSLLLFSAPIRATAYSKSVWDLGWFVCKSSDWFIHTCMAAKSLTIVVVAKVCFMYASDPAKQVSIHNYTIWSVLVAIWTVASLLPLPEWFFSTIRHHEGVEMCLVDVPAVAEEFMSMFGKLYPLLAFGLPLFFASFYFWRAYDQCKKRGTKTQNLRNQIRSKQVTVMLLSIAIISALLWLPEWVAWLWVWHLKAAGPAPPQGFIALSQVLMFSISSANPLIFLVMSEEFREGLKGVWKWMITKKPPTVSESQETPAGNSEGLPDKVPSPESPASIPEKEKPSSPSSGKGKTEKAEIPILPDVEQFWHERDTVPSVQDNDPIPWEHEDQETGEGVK
TEAD-YAP inh: TEAD-YAP interaction inhibition. HEK-TIYL cells, TEAD-Gal4/YAP UAS-luciferase luminescence. inhibition, % at 9.12 µM. 640,000 tested, 1.4% active; in the data active means inhibition above about 32%;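 further: 0% = median of test compound wells and 100% = reference inhibitor wells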
MITF inh: human MITF inhibition, primary screen | O75030 | AlphaScreen MITF homodimerization, bead proximity signal | 650,000 tested, 0.91% active | inhibition, % at 2.6 µM; in the data active means inhibition above about 50%;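 further: 0% = vehicle wells with protein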
FBW7 act: activators of human E3 ligase FBW7 | Q969H0 | AlphaScreen FBW7–phospho-cyclin E peptide binding, activator screen | normalized activity (activation), % at 26.1 µM | 650,000 tested, 0.13% active | AID 1259310; in the data active means normalized activity above about 1.9%;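 further: purified mutant Fbw7 with reduced substrate affinity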
Active calls of the source: *. A selection: hits, their analogues and other compounds. The true share with any hit is near 3.5%.

SMILES	GPR151 ag	TEAD-YAP inh	MITF inh	FBW7 act
COc1ccc(/C(C)=N/NC(=O)c2cccc(F)c2)cc1OC	-0.8	-12.1	-9.3	0.0
Cc1cccc(-n2ncc3c(NC(C)(C)C)ncnc32)c1	1.3	82.4*	-3.1	0.0
CC(C)(C)c1csc(NC(=O)c2ccc([N+](=O)[O-])cc2[N+](=O)[O-])n1	0.3	4.3	2.9	-0.1
O=C(Nc1cccc2cccnc12)c1ccc([N+](=O)[O-])cc1Cl	1.1	4.6	29.9	0.0
CCN1/C(=C/c2cc[n+](C)cc2)C=Cc2cc(C)ccc21	3.1	81.2*	11.3	-0.6
CCOc1cc(/C=C2\C(=O)ON=C2c2ccccc2)ccc1OCc1ccccc1	1.6	-6.6	57.4*	0.0
CCCNc1ccnc2c(-c3cccc(C(C)=O)c3)cnn12	-1.1	-38.7	-18.6	-0.3
COC(=O)c1c(C)[nH]c(C(=O)C(C)OC(=O)Cc2ccc(OC)cc2)c1C (stereo unspecified)	-0.5	-1.6	7.2	0.1
Cc1ccn2c(/C(=C3/N=C(c4ccccc4)OC3=O)N(C)C)cnc2c1	0.1	34.2*	9.4	0.0
COc1ccc(N2CCOCC2)cc1Nc1cc(Nc2ccccn2)c(C(F)(F)F)cn1	-0.7	-2.2	18.6	0.4
CS(=O)(=O)c1ccc(-c2cccc3c2OC(CNC(=O)Cc2ccccc2)C3)cc1 (stereo unspecified)	0.5	-4.8	12.3	-0.2
Cc1cc(C(=O)COC(=O)c2cccc(NS(C)(=O)=O)c2)c(C)n1CC1CCCO1 (stereo unspecified)	1.9	57.8*	4.2	-0.2
CC12COC3(C(=O)Nc4nc5ccccc5s4)CC1CCC32C (stereo unspecified)	-0.3	67.1*	-3.4	-0.1
COc1ccc(C(Cl)Cl)c(C(=O)O)c1	-0.1	-1.4	-3.2	0.1
Cc1cc(C)cc(Oc2nc3ccccn3c(=O)c2/C=C(\C#N)C(=O)N2CCOCC2)c1	0.7	37.4*	13.1	-0.1
COc1ccc(OC)c(C2C=C(c3cccc(Br)c3)Nc3ncnn32)c1 (stereo unspecified)	1.5	11.7	2.9	-0.1
CC(=NC#N)c1c(C(F)(F)F)[nH]n(-c2nc3ccccc3s2)c1=O	-7.4	41.6*	2.4	0.1
COc1ccc(/C=C2\C=C(c3ccccc3)N(c3ccccc3Br)C2=O)cc1	-0.7	23.8	9.7	-0.1
O=C1CCCC(O)=C1N=Nc1ccc(C(=O)O)cc1	-1.8	-7.1	66.3*	-0.3
O=c1c(CN2CCN(c3ccc(F)cc3)CC2)coc2ccccc12	1.2	5.8	17.5	0.1
COc1cc(COc2ccc3ccc(=O)oc3c2)cc(OC)c1OC	-0.8	4.3	0.4	0.0
O=[N+]([O-])c1cc(C(F)(F)F)ccc1Sc1nnnn1-c1ccccc1	-0.2	2.4	2.1	-0.2
COc1ccc(/C=C2\SC(=Nc3cccc(C)c3C)NC2=O)c(OC)c1	1.0	6.2	3.9	0.0
CCOC(=O)C1=C(C)NC2=C(C(=O)C(C(=O)OCC)C(c3cccc(OC)c3)C2)C1c1cccc(OC)c1OC (stereo unspecified)	0.1	4.0	3.8	0.2
O=C(CSc1nnc(-c2ccccn2)n1-c1ccccc1Cl)Nc1nccs1	-0.1	58.9*	-1.6	0.0
SMILES	GPR151 ag	TEAD-YAP inh	MITF inh	FBW7 act
c1cc(-c2ccc3cnc(Nc4ccc(-n5cnc(N6CCOCC6)n5)cc4)nc3c2)[nH]n1	0.4	10.7	-5.9	13.3*
C[n+]1ccccc1NCCCN1CCOCC1	-0.5	2.8	-4.1	3.8*
COc1ccc(C[C@@H](N)c2nc3ccc(-c4cn[nH]c4)cc3c(=O)[nH]2)cc1	0.3	52.6*	24.2	-0.3
CCc1ccccc1NC(=O)CN(c1ccc(Cl)c(Cl)c1)S(C)(=O)=O	-2.1	8.1	14.9	0.4
Cc1ccc(C(=O)Nc2sc(C)c(C)c2C(=O)O)cc1	-2.0	48.6*	-4.0	0.0
CC1CCCCN1CCNS(=O)(=O)c1ccc2c(c1)n(C)c(=O)c(=O)n2C (stereo unspecified)	0.3	-4.5	2.7	-0.1
CC(=O)Nc1ccc2nc(-c3ccc(OC(C)=O)cc3)sc2c1	-0.4	78.1*	-4.0	-0.2
CN(Cc1ccccc1)c1ccnc2c(-c3cccc(O)c3)cnn12	0.7	90.4*	-9.5	0.1
CCOC(=O)c1c(NC(=O)CSc2nnc(CNC(=O)c3cccc(OC)c3)n2-c2ccc(F)cc2)sc2c1CCC2	1.8	-5.4	-3.2	-0.1
CC(C)C(=O)Nc1ccc2oc(-c3ccccc3F)nc2c1	-3.5	71.8*	-5.9	-0.2
COc1ccc(N2CCN(C(=O)CNC(=O)c3nn(-c4ccc(OC)cc4OC)c(=O)c4ccccc34)CC2)cc1	-0.6	4.2	1.4	-0.2
CCn1c(O)c(C=Nc2ccccc2Cl)sc1=S	-0.4	32.4*	-2.9	-0.1
Cc1cnc(N2CCN(c3ccccn3)CC2)nc1Nc1ccccc1	-0.9	-3.1	5.8	-0.1
CCN1CCN(c2ncn(-c3ccc(Nc4nccc(-c5cc(C#N)cc(N6CCOCC6)c5)n4)cc3)n2)CC1	0.0	2.9	4.0	-0.1
COCCOC(=O)C1=C(C)NC(=O)NC1c1ccc(Br)c([N+](=O)[O-])c1 (stereo unspecified)	0.8	5.4	-3.5	0.0
CC(CCc1ccccc1)NC(=O)CCCCn1c(=O)[nH]c2ccsc2c1=O (stereo unspecified)	0.4	8.0	5.8	-0.1
Cc1ccc(-n2c(SCC(=O)NCc3ccco3)nc3n[nH]c(C)c3c2=N)cc1C	2.8	56.1*	-0.4	-0.1
COc1ccc(N2CC(NC(=O)NCCc3ccc(S(N)(=O)=O)cc3)CC2=O)cc1 (stereo unspecified)	-1.6	9.0	-14.0	0.0
Cc1[nH]c2ccccc2c1C(=O)/C(C#N)=C/c1ccccc1[N+](=O)[O-]	4.7	-4.8	9.3	0.0
N#CC1=C(N)N(c2ncn[nH]2)C2=C(C(=O)CC(c3ccccc3)C2)C1c1ccc(F)cc1 (stereo unspecified)	-1.0	0.2	-5.4	0.6
CCOC(=O)N1CCN(CC(O)COc2ccc(NC(C)=O)cc2)CC1 (stereo unspecified)	4.3	6.5	5.5	0.8
O=C(NCCN1CCOC1=O)c1ccc(OC2CCN(C(=O)C3CC3)CC2)cc1	-0.3	-3.9	4.0	0.0
COc1cc(/C=C2\C(=O)N(c3ccc(C(=O)OC(C)C)cc3)N=C2C)ccc1O	-0.6	-13.6	2.0	0.0
COc1ccc(CNC(=O)c2ccc3c(c2)CC(c2nc4ccc(-c5ccnc(N)n5)cc4[nH]2)CO3)cc1 (stereo unspecified)	1.4	11.6	-1.9	7.5*
CCc1ccc(N(CC(=O)NC(C)CC)S(C)(=O)=O)cc1 (stereo unspecified)	-1.2	10.5	17.6	1.9*
SMILES	GPR151 ag	TEAD-YAP inh	MITF inh	FBW7 act
Cc1ccc2cc3c(N)c(C(=O)Nc4ccc5c(c4)OCCO5)sc3nc2c1	-0.5	70.8*	8.8	-0.1
Cc1cnc(Cl)nc1NCCc1ccc(O)cc1	1.3	0.3	-2.3	0.2
COc1cc(Nc2cc(N3CCN(c4ccccn4)CC3)ncn2)cc(OC)c1OC	-0.9	-13.4	-9.1	0.4
COc1cncc(-c2cnn3ccc(Nc4ccc(N5CCOCC5)cc4)nc23)c1	0.0	39.0*	6.9	0.4
O=C(c1ccccc1F)N1CCN(S(=O)(=O)c2ccc(Cl)cc2)CC1	0.4	-2.7	-2.4	0.0
COc1ccc(C(=O)NC(=S)Nc2cccc(C(=O)O)c2)cc1	2.4	61.4*	-0.9	0.0
O=C(NCC1CCC2(CCN(C(=O)C3(c4ccccc4)CC3)CC2)O1)c1ccccc1F (stereo unspecified)	2.3	-0.9	-11.3	0.0
CC(=O)Nc1ccc(S(=O)(=O)N2c3ccccc3C(C)=CC2(C)C)cc1	0.2	58.1*	-0.1	0.1
Cc1cc(C)n(-c2cc(NCCNC(=O)Nc3cccc(F)c3C)ncn2)n1	-1.6	15.9	1.6	0.0
CN(C)c1ccc(/C=C2/SC(=Nc3ccccc3Cl)NC2=O)cc1	-1.3	45.3*	5.5	0.0
NC(=O)CCN(CCC(N)=O)S(=O)(=O)c1ccc(Br)cc1	1.1	1.5	-2.1	-0.1
